Experimental data published in PubChem BioAssay AID916 (National Center for Advancing Translational Sciences (NCATS), 2007).
Results filed as inconclusive are left out. Active and inactive are the calls of the source. Calls come from the whole dose curve; as a rule, active = well fitted activation curve with a large enough effect in the signal ratio, with a control signal flat (not every such curve was filed as active); inconclusive = small, poorly fitted or top-dose-only effect, or a change in a side signal; inactive = flat fitted curve, though single readings scatter; the % refers to the signal ratio.

Experiment: Confirmation Concentration-Response Assay for Cell signaling CRE-BLA (Fsk stim)
Conditions: CHO CRE-bla reporter (cAMP response element driving beta-lactamase), NKH477 EC10 stim, FRET ratio; series mostly up to 38.3 µM
From the text: NIH Molecular Libraries Screening Centers Network [MLSCN] NIH Chemical Genomics Center [NCGC] MLSCN Grant: 1X01MH079867-01 Assay Provider: Marshall W. Nirenberg, U.S. National Heart, Lung and Blood Institute CRE beta-lactamase Assay Overview Memories persist for different lengths of time, from seconds or minutes to a lifetime. There are two kinds of memory: short-term memory (STM) and long-term memory (LTM). STM lasts for minutes to hours, which maybe mediated by modifications of molecules involved in synaptic functions. LTM lasts for days or longer, and may be due to the formation of new synapses or restructuring of existing synapses. LTM, but not STM, requires gene transcription and synthesis of proteins. CREB (cyclic-AMP Responsive Element Binding Protein) is one of the candidates plays an important role for enhancement of some types of LTM. CREB, a family of transcription factors, regulates the transcription of genes containing cAMP Responsive Elements (CRE). CRE is a nucleotide sequence often found in the promoter regions of genes that are binding sites for CREB. Using a beta-lactamase reporter-gene under control of cAMP responsive element, a cell-based assay [CellSensor(TM) CRE-bla CHO developed by Invitrogen Corp.] was used to measure forskolin-induced signaling. The selected compounds were measured for their ability to modulate positively the action of EC10 NKH 477, a water soluble forskolin, on reporter gene activity. Compounds were screened in a titration series in 1536-well format. Positive modulators were identified based on the AC50 values derived from the screening data.
NCGC Assay Protocol Summary 2000 cells/5uL in Opti-MEM medium containing 0.5% dialyzed FBS, 0.1 mM NEAA, 1 mM sodium pyruvate and 10 mM HEPES was dispensed into 1536-well plates and cells were cultured at 37 degrees Celsius overnight. Next day 23 nL of compounds or DMSO were delivered to each well using a pin tool, and 1uL of EC10 level of NKH 477, or EC100 level of IBMX, a PDE inhibitor, in the present of NKH 477, or assay medium was added. And then the plates were incubated at 37 degrees Celsius for 3 hours. 1 uL of CCF4-dye mixture was added to each well. After incubated at room temperature for 2 hours the plates were measured on an EnVision plate reader at Excitation 405nm, Emission1=460nm and Emission 2=530nm. The %Activity was determined from the ratio of 460nm/530nm. Keywords: NIH Roadmap, MLSCN, MLSMR, qHTS, NCGC, CRE, beta-lactamase reporter-gene assay.

**Q.** With Cn1c(C(=O)N2CCC3(CC2)OCCO3)cc2c(=O)n(C)c3ccccc3c21 as the molecule, how does the Potency read?
**A.** The Potency was 25.1 µM (active).

**Q.** With COc1cc2c(c(OC)c1OC)-c1ccc(OC)c(=O)cc1[C@@H](NC(C)=O)CC2 as the molecule, how does the Potency read?
**A.** Its Potency is 5.01 µM (active).

**Q.** Which Potency does the source give for CC(C)C(=O)N1CCN(CCN=Cc2c(O)n(C)c(=O)n(C)c2=O)CC1 here?
**A.** The Potency was “inactive”.

**Q.** With Cn1c(O)c(C=NCCOc2ccc(Cl)cc2)c(=O)n(C)c1=O as the molecule, how does the Potency read?
**A.** The Potency was 15.8 µM (active).
